From PubChem BioAssay (NCATS)
Values joined by “and” are separate entries in the source; they are usually repeats but may differ in a detail not shown here. Identical values can stand only once. A number with no mark means an inactive call. Inconclusive results are not listed. Active and inactive are the calls of the source. Unless noted, the call rests on the fitted dose curve; in most records, active means well fitted curve in the direction sought with a large enough effect; inconclusive means small, poorly fitted or top-dose-only effect, or another doubt; inactive means no such curve, though single readings can be large; an effect the other way counts as inactive or inconclusive.

Key:
[1] = qHTS assay for environmental chemicals that activate the Aryl hydrocarbon Receptor (AhR) signaling pathway (AID 651777); conditions: 1A2-DRE human hepatoma cells, luciferase, 24 h; activation: hits give high values; further: % of control where 0% means no effect; nearly all actives have a fitted effect of over 15% in size
In short: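 Human hepatoma 1A2-DRE cells stably carrying a DRE/CYP1A2 promoter–luciferase reporter, 1,200 cells/well, exposed to compound 24 hr at 37 C. Luciferase read by One-Glo luminescence after 30 min at room temperature; increased signal marks AhR activation.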

[2] = molecular target: Peroxisome proliferator-activated receptor alpha (Homo sapiens) (UniProt Q07869); assay: qHTS assay for small molecule agonists of the peroxisome proliferator-activated receptor alpha (PPARalpha) signaling pathway (AID 651778); conditions: PathHunter PPARalpha complementation, chemiluminescence, 6 h; hits give high values; further: % of control where 0% means no effect
In short: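 Chemiluminescence from complemented enzyme reported PPARalpha activation in cells after 6 hr of compound treatment at 37 C. The detection reagent was incubated for 60 min at room temperature, and compounds were scored as agonists.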

[3] = qHTS assay for small molecule agonists of the antioxidant response element (ARE) signaling pathway measured by Nrf2-dependant transcriptional activity (AID 720636; active means well fitted curve in the direction sought with a large enough effect in the repeat runs; an effect the other way counts as inactive or inconclusive; further: % of control where 0% means no effect)
In short: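 ARE-luc HepG2 cells carrying an Nrf2-responsive luciferase reporter, in medium with 1% dialyzed FBS, exposed to compound for 16 hr at 37 C, 5% CO2. Luminescence read 30 min after ONE-Glo addition.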

[4] = qHTS assay for small molecule agonists of the antioxidant response element (ARE) signaling pathway measured by Nrf2-dependant transcriptional activity - cell viability counter screen (AID 720653; active means well fitted curve in the direction sought with a large enough effect in the repeat runs; an effect the other way counts as inactive or inconclusive; further: on the % scale 0 is the no-effect control and ±100 the full control effect); conditions: ARE-bla HepG2 viability, CellTiter-Glo ATP luminescence, 16 h; max response: hits give low values
In short: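 Cytotoxicity counter screen: intracellular ATP quantified by CellTiter-Glo luminescence in the same ARE-bla HepG2 plates, after 16 h compound exposure and a 2 h beta-lactamase substrate step.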

[5] = qHTS Assay for Identifying Gametocytocidal Compounds (AID 743244); further: potency means the concentration at half of the fitted maximal effect;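 on max response: on the % scale 0 is the no-effect control and ±100 the full control effect; actives lower the fluorescent signal which means gametocytes are killed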; conditions: P. falciparum 3D7 stage III-V gametocytes, alamarBlue, 72 h; max response: hits give low values
In short: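 A resazurin-based viability read-out was applied to mature P. falciparum gametocytes: 72 h compound treatment, then 24 h dye incubation, with falling fluorescence signalling gametocytocidal effect.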

[6] = qHTS assay for cell viability of HEK293 cells (AID 743288); conditions: ATP luminescence (CellTiter-Glo), 18 h, hits give low values; further: on the % scale 0 is the no-effect control and ±100 the full control effect; nearly all actives have a fitted effect of over 50% in size
In short: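 Parental HEK293 cells, 2,000 per well, preincubated at least 5 h at 37 C, then exposed to compounds in DMSO for 18 h at 37 C. Viability by CellTiter-Glo ATP luminescence after 30 min at room temperature.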

[7] = qHTS assay for small molecule disruptors of the mitochondrial membrane potential - 5 hr assay (AID 651755; calls by dose curve; further: on the % scale 0 is the no-effect control and ±100 the full control effect; nearly all actives have a fitted effect of over 40% in size)
In short: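 HepG2, 2,000 cells/well, overnight attach; cpd or DMSO 5 hr, 37C/5% CO2; Mito-MPS 30 min 37C; fluor 490/535 + 540/590 nm.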

[8] = qHTS assay to identify small molecules that stimulate interleukin-8 (IL-8) secretion (AID 651758; active means well fitted activation curve with a large enough effect in the signal ratio; the % refers to the signal ratio; further: 0% is about no effect)
In short: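 Secreted IL-8 measured by TR-FRET sandwich (cryptate and XL665 antibodies) from THP-1 cells exposed to compound overnight (16 hrs, 37 C).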

[9] = qHTS assay for small molecule antagonists of the retinoid-related orphan receptor gamma (ROR-gamma) signaling pathway - cell viability counter screen (AID 720652; active means well fitted curve in the direction sought with a large enough effect in the repeat runs; an effect the other way counts as inactive or inconclusive;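 further: CHO reporter cells with doxycycline-induced ROR-gamma expression; series mostly up to about 92 µM; compound exposure lasted 16 hr before ATP read; on the % scale 0 is the no-effect control and ±100 the full control effect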)
In short: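 CHO cells carrying TET-inducible ROR and RORE-luciferase reporter, plated 5 hr, then dosed with compound plus doxycycline. After 16 hr at 37 C, viability read as intracellular ATP by CellTiter-Glo luminescence.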

[10] = molecular target: Tyrosine-protein kinase Yes (Homo sapiens) (UniProt P07947); assay: qHTS for small molecule inhibitors of Yes1 kinase: Primary Screen (AID 686947); further: nearly all actives have a fitted effect of over 60% in size; further: potency means the concentration at half of the fitted maximal effect
In short: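 Yes1 (4 nM) preincubated 20 min with compound, then 60 min room-temperature reaction with 0.1 mM ATP and 0.3 mg/mL poly(E4Y) in pH 7.5 Tris, 10 mM MgCl2. ADP measured by ADP-Glo luminescence, normalised to enzyme/no-enzyme controls.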

[11] = qHTS for small molecule inhibitors of Yes1 kinase: Counter Assay (AID 686950);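 further: no kinase present so only ADP-Glo detection of a fixed ADP amount is tested; luminescence from ADP-Glo reporting ADP in a fixed ATP and ADP mixture; series mostly up to about 77 µM; 0% = DMSO wells with ATP plus ADP and -100% = ATP-only wells without ADP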
In short: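 Luminescence read-out from ADP-Glo quantifies a fixed ADP amount (0.02 mM ADP with 0.08 mM ATP) after 60 min at room temperature; signal is normalized between DMSO wells with ATP/ADP and with 0.1 mM ATP alone.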

[12] = molecular target: Arylsulfatase A (Homo sapiens) (UniProt P15289); assay: qHTS screen for enhancers of Arylsulfatase A (ASA1): LOPAC Validation Assay (AID 720538); conditions: outcome: dose series up to 57.5 µM
In short: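 SV40-transformed fibroblasts from an MLD patient (ASA-I179S) were treated with compound for 48 h at 37 C. They were then lysed with 0.5 mM pNCS substrate (final) for 14 h at room temperature and stopped with NaOH; signal read by fluorescence (Ex 525/Em 598 nm), with increase denoting enhanced activity.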

[13] = qHTS for compounds that reverse cellular toxicity of Amyloid beta (A-beta) peptide in yeast: LOPAC Validation Assay (AID 720559);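 further: plate controls were DMSO for no effect and equimolar ferric chloride plus clioquinol rescue for full effect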
In short: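 Yeast expressing toxic A-beta grown with pinned compounds at 30 C for 48 hr. Growth measured as absorbance at 600 nm; data normalized to DMSO and to an equimolar FeCl3/clioquinol mixture as positive control.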

[14] = qHTS for Activators of Parkin Expression: LOPAC Validation Assay (NLuc Reporter) (AID 720572;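 further: 0% = DMSO and 100% = positive control compound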)
In short: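 Parkin promoter-driven FLuc/NLuc neuronal reporter cells; 24 h plating, 7-pt dose response, 24 h at 37 C/5% CO2; FLuc then NanoLuc reagent, 10 min each, luminescence; DMSO/positive control normalized.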

[15] = qHTS for Activators of Parkin Expression: LOPAC Validation Assay (FLuc Reporter) (AID 720573;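 further: 0% = DMSO and 100% = positive control compounds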)
In short: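 Neuronal cell line stably expressing FLuc/NLuc coincidence reporter under the Parkin promoter, 1,500 cells/well, dosed 24 h after seeding in 7-point series for 24 h at 37 C. FLuc luminescence read; normalized to DMSO and positive control (100%).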

[16] = molecular target: T1, Hexokinase-4 (Homo sapiens) + Glucokinase regulatory protein (Homo sapiens) (UniProt P35557+Q14397); assay: qHTS assay for inhibitors of recombinant human GCK-GKRP interaction: Diaphorase-coupled assay (AID 743205)
In short: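 Compounds pre-incubated 20 min with substrate, then 10 nM GST-GCK with 10 nM FLAG-GKRP added. GCK activity coupled via G6PDH and diaphorase to resorufin (5 mM glucose, 0.4 mM ATP, 0.15 mM NADP+, pH 7.6), read kinetically over 30 minutes at Ex 525/Em 590 nm.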

[17] = molecular target: T1, Hexokinase-4 (Homo sapiens) + Glucokinase regulatory protein (Homo sapiens); assay: qHTS assay for inhibitors of recombinant human GCK-GKRP interaction: HTRF assay (AID 743207);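 further: 0% = DMSO with GCK present and -100% = DMSO wells lacking GCK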
In short: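 HTRF binding of 5 nM GST-GCK and 5 nM FLAG-GKRP with 2 uM S6P in pH 7.1 Hepes buffer (MgCl2, KCl, DTT, Tween 20, BSA). Anti-FLAG XL665 and anti-GST donor added, 60 min at room temperature; 665/615 nm read, normalized to with- and without-GCK controls.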

T1 sequence (P35557 whole entry, looked up): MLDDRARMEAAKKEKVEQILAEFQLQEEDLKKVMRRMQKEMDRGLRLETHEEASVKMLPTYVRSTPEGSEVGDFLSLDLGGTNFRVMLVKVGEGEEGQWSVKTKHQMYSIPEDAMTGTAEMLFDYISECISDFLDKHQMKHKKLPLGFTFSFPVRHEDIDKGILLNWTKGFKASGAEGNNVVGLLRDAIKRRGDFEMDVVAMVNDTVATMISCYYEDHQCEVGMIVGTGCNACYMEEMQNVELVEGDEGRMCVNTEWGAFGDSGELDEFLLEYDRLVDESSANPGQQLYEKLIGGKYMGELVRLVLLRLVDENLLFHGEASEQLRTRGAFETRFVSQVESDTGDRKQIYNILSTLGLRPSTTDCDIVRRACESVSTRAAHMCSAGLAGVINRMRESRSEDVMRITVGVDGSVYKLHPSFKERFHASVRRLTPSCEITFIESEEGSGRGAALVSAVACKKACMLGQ
T1 sequence (Q14397 whole entry, looked up): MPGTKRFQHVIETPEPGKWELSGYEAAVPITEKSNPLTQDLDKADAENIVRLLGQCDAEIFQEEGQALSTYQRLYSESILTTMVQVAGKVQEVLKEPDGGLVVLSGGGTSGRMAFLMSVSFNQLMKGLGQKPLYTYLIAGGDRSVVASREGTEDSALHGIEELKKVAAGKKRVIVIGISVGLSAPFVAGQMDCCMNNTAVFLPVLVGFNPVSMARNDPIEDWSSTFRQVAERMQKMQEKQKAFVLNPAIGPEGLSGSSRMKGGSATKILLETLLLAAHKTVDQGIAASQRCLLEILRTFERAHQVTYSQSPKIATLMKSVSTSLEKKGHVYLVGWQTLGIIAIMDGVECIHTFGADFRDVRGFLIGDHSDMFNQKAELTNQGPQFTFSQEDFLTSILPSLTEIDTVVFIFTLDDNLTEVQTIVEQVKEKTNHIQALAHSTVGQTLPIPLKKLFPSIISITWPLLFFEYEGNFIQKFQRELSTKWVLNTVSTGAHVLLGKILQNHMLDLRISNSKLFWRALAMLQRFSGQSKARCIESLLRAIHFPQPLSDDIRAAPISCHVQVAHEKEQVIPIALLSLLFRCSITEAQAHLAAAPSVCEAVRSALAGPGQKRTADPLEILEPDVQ
Chain of Peroxisome proliferator-activated receptor alpha (Homo sapiens) (Q07869 whole entry, looked up): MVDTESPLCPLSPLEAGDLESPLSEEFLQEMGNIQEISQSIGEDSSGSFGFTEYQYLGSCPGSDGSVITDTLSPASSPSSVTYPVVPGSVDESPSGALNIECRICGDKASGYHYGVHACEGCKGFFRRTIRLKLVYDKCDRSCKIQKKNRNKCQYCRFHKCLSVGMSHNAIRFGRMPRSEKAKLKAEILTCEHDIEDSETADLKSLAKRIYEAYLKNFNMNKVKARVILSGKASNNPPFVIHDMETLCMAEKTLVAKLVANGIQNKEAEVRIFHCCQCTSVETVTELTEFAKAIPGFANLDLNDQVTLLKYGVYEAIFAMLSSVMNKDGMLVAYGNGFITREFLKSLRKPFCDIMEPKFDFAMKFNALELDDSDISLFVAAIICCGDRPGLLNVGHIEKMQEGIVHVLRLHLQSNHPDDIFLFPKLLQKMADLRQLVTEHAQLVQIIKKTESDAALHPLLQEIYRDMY
Chain of Tyrosine-protein kinase Yes (Homo sapiens) (P07947 whole entry, looked up): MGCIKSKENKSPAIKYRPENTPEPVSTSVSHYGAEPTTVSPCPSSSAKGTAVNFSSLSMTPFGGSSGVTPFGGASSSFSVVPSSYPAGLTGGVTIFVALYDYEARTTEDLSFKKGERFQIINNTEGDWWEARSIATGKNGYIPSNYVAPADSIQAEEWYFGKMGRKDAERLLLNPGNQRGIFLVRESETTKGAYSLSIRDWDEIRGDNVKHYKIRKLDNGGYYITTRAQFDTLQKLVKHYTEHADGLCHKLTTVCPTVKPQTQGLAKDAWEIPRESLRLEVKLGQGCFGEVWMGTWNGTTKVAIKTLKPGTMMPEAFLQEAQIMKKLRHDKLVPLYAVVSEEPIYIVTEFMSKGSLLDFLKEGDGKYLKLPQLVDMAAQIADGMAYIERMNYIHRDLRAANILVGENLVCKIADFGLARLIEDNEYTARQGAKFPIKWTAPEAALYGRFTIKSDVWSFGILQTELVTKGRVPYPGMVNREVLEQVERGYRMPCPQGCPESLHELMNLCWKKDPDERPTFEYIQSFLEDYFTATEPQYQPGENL
Chain of Arylsulfatase A (Homo sapiens) (P15289 whole entry, looked up): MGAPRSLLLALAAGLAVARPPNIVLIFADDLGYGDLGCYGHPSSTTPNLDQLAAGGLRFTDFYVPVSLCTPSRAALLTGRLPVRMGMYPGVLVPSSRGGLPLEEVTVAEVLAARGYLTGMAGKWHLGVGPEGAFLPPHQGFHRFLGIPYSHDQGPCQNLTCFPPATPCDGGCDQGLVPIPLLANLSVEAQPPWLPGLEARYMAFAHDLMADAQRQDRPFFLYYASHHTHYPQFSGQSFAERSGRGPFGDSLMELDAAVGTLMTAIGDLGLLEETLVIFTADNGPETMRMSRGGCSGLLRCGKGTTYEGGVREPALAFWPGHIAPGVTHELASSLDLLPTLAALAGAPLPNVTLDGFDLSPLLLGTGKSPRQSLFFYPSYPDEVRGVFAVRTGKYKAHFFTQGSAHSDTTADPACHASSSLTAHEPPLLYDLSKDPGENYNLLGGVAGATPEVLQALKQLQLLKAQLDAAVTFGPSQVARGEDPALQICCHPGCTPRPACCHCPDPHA

CCCCCCCCCCCC[N+](C)(C)Cc1ccccc1
activation [1]: -1.52% | max response [2]: 8.99% | outcome [3]: inactive | max response [4]: -5.65% | Potency [5]: 5.01 µM (active) | max response [6]: -18.2%

Brc1ccccc1-c1ccccc1
Potency [7]: inactive | outcome [8]: inactive | max response [2]: -0.0593% | outcome [3]: inactive | outcome [9]: inactive | max response [4]: 3.59% | max response [6]: -7.8%

CCCCC(CC)COC(=O)c1ccccc1C(=O)O (centres undefined)
Potency [7]: inactive | outcome [8]: inactive | outcome [3]: inactive | outcome [9]: inactive | max response [4]: 4.74% and -13.7% | max response [6]: -6.66% and 0.856%

O=C(Oc1ccccc1)c1ccccc1O
activation [1]: -0.0038% and 1.61% | max response [2]: 7.82% and -2.96% | outcome [3]: inactive | outcome [9]: inactive | max response [4]: -7.62% and 5.57% | max response [5]: 7.75% | max response [6]: 1.49% and 4.97%

CC(C)C(C)(C)C(C)(C)C(C)(C)S
outcome [8]: inactive | activation [1]: 1.1% and 1.7% | max response [2]: -3.79% and -2.56% | outcome [3]: inactive | outcome [9]: inactive | max response [4]: -4.36% and 4.23% | max response [5]: 40.1% | max response [6]: 6.58% and -3.43%

Cc1cc(C(C)(C)C)c(O)c(C(C)(C)C)c1
activation [1]: 0.771% and -0.0452% | max response [2]: 0.589% | outcome [3]: inactive | outcome [9]: inactive | max response [4]: -5.59% and 4.89% | max response [5]: -17.9% | max response [6]: -0.0848% and 0.626%

C[C@@H](O[C@H]1OCCN(Cc2n[nH]c(=O)[nH]2)[C@H]1c1ccc(F)cc1)c1cc(C(F)(F)F)cc(C(F)(F)F)c1
Potency [10]: inactive | outcome [11]: inactive

CN1CCC(Nc2ncc3ncnc(Nc4ccc(F)c(Cl)c4)c3n2)CC1
Potency [10]: 3.45 µM (active) | outcome [11]: inactive

OCCOCCN1CCN(C(c2ccccc2)c2ccc(Cl)cc2)CC1 (centres undefined)
max response [2]: -2.06% | outcome [3]: inactive | max response [4]: -5.74% | max response [5]: -10.6% | max response [6]: -17.9%

COc1cc(C=O)ccc1O
activation [1]: 2.04% and 0.0367% | max response [2]: -1.16% and -2.1% | outcome [3]: inactive | outcome [9]: inactive | max response [4]: -6.02% and -3.47% | max response [5]: 16.9% | max response [6]: -1.87% and -5.65%

CCN(CC)CCOc1ccc(/C(=C(\Cl)c2ccccc2)c2ccccc2)cc1
activation [1]: -0.728% | max response [2]: 11.1% | outcome [3]: inactive

O=C(NO)c1ccccc1
outcome [8]: inactive | activation [1]: -0.612% | max response [2]: -0.429% | outcome [3]: inactive | outcome [9]: inactive | max response [4]: -9.7% | max response [5]: 14.9% | max response [6]: -10.3%

Cc1ccc(O)cc1
Potency [7]: inactive | max response [2]: -0.0678% | outcome [3]: inactive | outcome [9]: inactive | max response [4]: -5.41% | max response [6]: 0.239%

COC(=O)c1c(Cl)c(Cl)c(C(=O)OC)c(Cl)c1Cl
activation [1]: 0.102% | max response [2]: -0.617% | outcome [3]: inactive | max response [4]: -11.1% | max response [6]: -7.06%

O=C(Nc1ccc(Cl)cc1)Nc1ccc(Cl)c(Cl)c1
max response [2]: -0.555% | outcome [3]: inactive

COc1ccccc1N1CCN(CCN2C(=O)CC3(CCCC3)CC2=O)CC1
outcome [12]: inactive | outcome [13]: inactive | outcome [14]: inactive | outcome [15]: inactive | outcome [16]: inactive | outcome [17]: inactive | max response [5]: 21.4%

Cn1cc(S(C)=O)c(=O)c2ccc(F)cc21 (centres undefined)
max response [5]: -4.53%

Brc1ccc([C@H]2CN3CCSC3=N2)cc1
outcome [13]: inactive | outcome [14]: inactive | outcome [15]: inactive | outcome [16]: inactive | outcome [17]: inactive | max response [5]: 13.2%

CC(C)(C)c1nnc(NS(=O)(=O)c2ccccc2)s1
max response [5]: 0.521%

CCOC(=O)[C@H](CCc1ccccc1)N[C@@H](C)C(=O)N(CC(=O)O)C1Cc2ccccc2C1
max response [5]: -4.1%

COc1cc(C(=O)NC2CCCNC2)cc(OC)c1OC (centres undefined)
max response [5]: -0.328%

CCCCCC[C@@H](CCC)C(=O)O
max response [5]: 16.9%
